Hits are enriched below; roughly 11% of the tested compounds scored in any of these assays.
PNC assembly inh = perinucleolar compartment assembly inhibition; PC3M PTB-GFP, PNC prevalence imaging, 16 h; stronger effect = lower value; activity change (PNC), negative = inhibition, % at 10 µM; 140,000 compounds, 3.1% hits;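 active means readout at or below -70, meaning at least 70% loss of cells showing the perinucleolar compartment, a nuclear body marking cancer cells; inconclusive means readout between -30 and a set limit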;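 further: plate controls were DMSO wells for no effect and camptothecin positive control wells for full effect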
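Read-out is percentage of cells bearing a perinucleolar compartment, from automated 20x imaging of fixed, Hoechst-stained PC3M PTB-GFP cells. Cells were seeded 4 h, then exposed 16 h to compound (23 nl of library stock) in duplicate plates.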
ALDH1A1 block = ALDH1A1 (human) enzyme inhibition. P00352. Purified ALDH1A1, NADH fluorescence, propionaldehyde substrate. Potency, µM (series often up to 75.3 µM), without a hit: at the top dose activity, negative = inhibition, actives largely listed as inhibitors. 220,000 compounds, 7.3% hits;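 further: potency means the concentration at half of the fitted maximal effect; plate controls were no enzyme wells and a reference inhibitor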
Target sequence (P00352 whole entry, looked up): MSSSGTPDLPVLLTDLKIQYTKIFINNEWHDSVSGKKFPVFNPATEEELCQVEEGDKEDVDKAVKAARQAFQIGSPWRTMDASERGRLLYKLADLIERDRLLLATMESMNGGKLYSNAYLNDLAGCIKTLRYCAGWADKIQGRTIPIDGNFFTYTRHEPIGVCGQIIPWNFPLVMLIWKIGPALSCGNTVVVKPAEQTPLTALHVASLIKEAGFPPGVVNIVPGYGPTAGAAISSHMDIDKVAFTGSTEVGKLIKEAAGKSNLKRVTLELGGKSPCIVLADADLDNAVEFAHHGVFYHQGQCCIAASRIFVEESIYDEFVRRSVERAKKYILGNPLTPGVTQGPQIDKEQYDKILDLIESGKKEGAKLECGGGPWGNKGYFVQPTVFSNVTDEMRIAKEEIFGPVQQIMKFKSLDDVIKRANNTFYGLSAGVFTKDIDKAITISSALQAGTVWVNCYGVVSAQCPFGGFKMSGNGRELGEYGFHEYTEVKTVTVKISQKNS
HPGD inh = blocks human HPGD enzyme activity; Potency, µM, without a hit: top-dose activity change, negative = inhibition, actives largely listed as inhibitors; 150,000 compounds, 4.3% hits; P15428; purified HPGD, NADH fluorescence kinetic, PGE2 substrate; further: potency means the concentration at half of the fitted maximal effect
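20 nM HPGD preincubated 15 min at room temperature with compound in 50 mM Tris-HCl pH 8, 0.01% Tween 20. Started with 1 mM NAD+ and 30 uM prostaglandin E2; NADH fluorescence (360/450 nm) read 5 times over 30-s intervals, last minus first.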
* = called active by the depositor; ? = inconclusive; · = no result shown; ! = not confirmed by another sample; [ ] = another dose, or the depositor's remark. Unless noted, the call rests on the fitted dose curve; in most records, active means well fitted inhibition curve with a large enough effect (not every such curve was filed as active); inconclusive means small, poorly fitted or top-dose-only effect, or another doubt; inactive means no such curve, though single readings can be large or run the other way. Unless noted, on the % scale 0 is the no-effect control and ±100 the full control effect.

SMILES | PNC assembly inh | ALDH1A1 block | HPGD inh
Cc1ccc(S(=O)(=O)NC2CCCC(C(=O)O)C2)cc1 (centres undefined) | 27.4 | -13.3% | -4.3%
O=C(O)CCc1ccc(-c2cccs2)n1CC(=O)Nc1ccccc1C(F)(F)F | · | -11.5% | ·
CCOc1ccc(N2CC(C(=O)Nc3cccc(C)c3C)CC2=O)cc1 (centres undefined) | ? | 2.1% | -7.3%
O=C(O)CSc1ncccc1[N+](=O)[O-] | · | -2.6%[13.5 µM] | -3.4%
O=C(Oc1ccc(NC2=C(Cl)C(=O)c3ccccc3C2=O)cc1)c1ccc([N+](=O)[O-])cc1 | -1.9 | 4.3% | -7.8%
CC[C@]1(O)C[C@@H]2CN(CCc3c([nH]c4ccccc34)[C@](C(=O)OC)(c3cc4c(cc3OC)N(C)[C@H]3[C@](O)(C(=O)OC)[C@@H](C(=O)OC)[C@@]5(CC)C=CCN6CC[C@@]43[C@@H]65)C2)C1 | · | -8.4% | -13.1%
O=S(=O)(c1ccc(-c2ccccc2)cc1)N1CCOCC1 | 9.5 | 1.6% | -15.4%
Cc1ccccc1C(=O)NNC(=O)CSc1nnc(C)n1-c1ccccc1 | ? | 14.6% | -3.4%
O=C1c2ccccc2C(=O)N1CCc1c[nH]c2ccc(O)cc12 | · | 7.3% | ·
O=C(O)c1cnn2c(C(F)(F)F)cc(-c3ccco3)nc12 | -7.5 | -11.3% | ·
Cc1ccc(S(=O)(=O)N2CCC(C(=O)N/N=C/c3ccncc3)CC2)cc1 | · | 7.5% | ·
O=S(=O)(NC1CC1)c1ccc(S(=O)(=O)N2CCCc3ccccc32)cc1 | ? | ? | -4.2%
CC(C)C(=O)Nc1ccc(C(=O)c2ccccc2)cc1 | ? | ? | 14.1µM*
S=c1[nH]nc(COc2ccccc2)n1/N=C/C=C/c1ccccc1 | 0.0 | -14.3% | 5.01µM*
CN(C)S(=O)(=O)c1ccc(C(=O)NCCN2C(=O)S/C(=C\c3cccnc3)C2=O)cc1 | · | -8.9% | ·
COc1cc2c(cc1NC(=O)CC1SC(N3CCCC3)=NC1=O)oc1ccccc12 (centres undefined) | 1.9 | 9.8% | -12.5%
CCn1c(N)c(C(=O)NCC2CCCO2)sc1=S (centres undefined) | -27.2 | 8.91µM* | 6.31µM*
O=C(CCN1C(=O)/C(=C/C=C/c2ccccc2)SC1=S)Nc1cccnc1 | -108.4* | -7.7% | -11.3%
O=C(O)c1ccc(/C=C2\SC(=Nc3ccccc3)N(c3ccccc3)C2=O)cc1 | · | 15.8µM* | ·
COc1cccc(C2C3=C(N=c4s/c(=C\c5cccc(O)c5)c(=O)n42)c2ccccc2CC3)c1OC (centres undefined) | 4.2 | -6.5% | -13.8%
COc1ccc(/C=C/C(=O)Nc2ccccc2C(=O)O)cc1OC | -15.0 | -3.0% | 14.1µM*!
C#CCCCC(=O)Nc1ccccc1 | · | -2.9% | -5.7%
CCCCN1C(=O)C(NC(C)=O)c2ccccc21 (centres undefined) | 12.4 | 0.112µM* | 2.6%
COc1cc(S(=O)(=O)N2CCOCC2)ccc1NC(=O)COC(=O)c1ccccn1 | -12.6 | -1.0% | -1.6%
O=S(=O)(NCc1cc(-c2ccccc2)no1)c1ccccc1 | · | -5.6% | ·
SMILES | PNC assembly inh | ALDH1A1 block | HPGD inh
CC1(C)C2CC[C@@]1(C)C(=O)C2 | · | 3.3% | -2.4%
O=[N+]([O-])c1ccccc1/C=N/NC1=NCCCCC1 | 53.7 | ? | -18.0%
ClC1(Cl)CC1Cn1c(C2CC2)nc2ccccc21 (centres undefined) | · | 10µM* | ·
O=C(Nc1cc(C(=O)N2CCCC2)ccc1N1CCCC1)c1ccccc1F | 38.7 | ? | ?
COCCn1c(Sc2ccc(C)cc2)nc2c1c(=O)[nH]c(=O)n2C | 39.7 | 12.6µM* | -23.1%
O=C(NCCc1ccc(Cl)cc1)/C(=C/c1cccnc1)NC(=O)c1ccccc1 | 165.9 | -8.6% | -17.2%
CC(=O)Nc1cccc(-c2csc(NCc3ccco3)n2)c1 | 40.7 | 12.6µM* | -23.9%
O=C(COC(=O)c1oc2ccccc2c1COc1ccccc1)NCCN1C(=O)CSC1=O | 18.7 | -5.8% | -5.7%
Cc1cc(C)cc(OCC(=O)Nc2cccc(-c3nc4ncccc4o3)c2)c1 | 12.2 | 2.5% | ?
Cc1cc(Cl)ccc1OCCCC(=O)NCC1CCCO1 (centres undefined) | ? | 9.7% | 11.2µM*
CCCn1nnnc1NC(=O)COc1ccc(Br)cc1 | · | 13.7% | ·
Cc1ccc(S(=O)(=O)N[C@H]2COC(=O)C/C=C\[C@@H](C)COC(=O)C/C=C\[C@@H]2C)cc1 | · | -14.8%[13.5 µM] | ·
COc1ccc(Oc2ncc3ncc(=O)n(CCC#N)c3n2)cc1 | · | -0.5% | -10.1%
COc1ccccc1NC(=O)C1=C(C)Nc2nc(CCCO)nn2C1c1ccc2c(c1)OCO2 (centres undefined) | -12.6 | 14.1µM* | ?
COC(=O)c1nc(N)sc1C | · | 8.4% | ·
Cc1nn(C)cc1S(=O)(=O)N1CCN(Cc2cccc(Cl)c2)CC1 | · | 22.4µM* | ·
